ABHD5-PLIN5 inh – inhibitors of human ABHD5-perilipin-5 interaction; AID 602281; Split G. princeps luciferase complementation, luminescence, 4 h; inhibition, % at 4 µM; actives 0.78% (n = 360,000);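 active means inhibition above the mean inhibition across every tested compound plus 3 SD, cut at about 22% in these data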;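 further: 0% = DMSO only wells and the 100% control is not disclosed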
Platelet DG rel – platelet dense granule release activity. inhibition, %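 (compounds screened at 7.5 µM in platelet-rich plasma)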. AID 1663. actives 0.22% (n = 300,000). human platelet-rich plasma, SFLLRN dense granule ATP release, luminescence;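 active means mean replicate score, as percent of positive control, at or above 50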
PfM18AAP inh – PfM18AAP enzyme inhibition; actives 1.2% (n = 290,000); inhibition, % at 7.35 µM; recombinant PfM18AAP, H-Glu-NHMec fluorogenic cleavage;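 active means inhibition above the campaign mean inhibition over all tested compounds plus 3 SD, cut at about 28% in these data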;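 further: 0% = plate median of test compound wells and 100% = 2 mM ZnCl2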
Rce1 inhib – yeast Ras-converting enzyme inhibition; Q03530; actives 0.27% (n = 290,000); yeast membranes, quenched prenylated peptide cleavage fluorescence; calls only;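 active means fall in fluorescence gain of 50% or more versus controls, with final raw signal at or below 3038400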;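 further: plate controls were neutral control wells for no effect and wells lacking membranes for full effect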
Target sequence (Q03530 whole entry, looked up): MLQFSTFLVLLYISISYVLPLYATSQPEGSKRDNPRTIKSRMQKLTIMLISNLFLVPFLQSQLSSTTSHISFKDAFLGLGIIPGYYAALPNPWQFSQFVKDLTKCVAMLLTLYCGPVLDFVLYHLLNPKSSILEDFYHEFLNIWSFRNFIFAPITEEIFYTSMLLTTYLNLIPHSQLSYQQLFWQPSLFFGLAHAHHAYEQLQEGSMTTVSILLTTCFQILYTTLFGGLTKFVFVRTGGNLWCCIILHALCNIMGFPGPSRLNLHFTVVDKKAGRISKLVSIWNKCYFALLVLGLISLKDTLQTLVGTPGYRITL
Granule exo inh – lytic granule exocytosis inhibition; TALL-104 LAMP-1 surface exposure, flow cytometry; cells stimulated with thapsigargin and PMA; inhibition, % at 10 µM; actives 0.66% (n = 360,000); AID 651702;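 active means inhibition above about 55%, limit read from the data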
Granule exo CP1 – blocks lytic granule exocytosis | shares compounds with Granule exo inh | TALL-104 cells, LAMP-1 externalization, flow cytometry; stimulated with PMA plus thapsigargin | inhibition, % at 10 µM | actives 11% (n = 1,500); in the data active means inhibition above about 60%;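 further: 0% = stimulated vehicle wells and 100% = unstimulated wells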
The depositor's hits bear a star; i = inactive; . = no result shown. Hits are enriched below; roughly 2.6% of the tested compounds scored in any of these assays.

SMILES	ABHD5-PLIN5 inh	Platelet DG rel	PfM18AAP inh	Rce1 inhib	Granule exo inh	Granule exo CP1
O=C(O)C1=C[C@H](c2ccccc2)C[C@H](OCCCCO)O1	-5.0	-1.7	.	i	57.7*	-13.3
OC(CNCc1cccs1)c1ccccc1 (stereo not given)	5.3	-4.0	-5.8	i	2.4	.
CCN(CC)CCn1c(=N)n(CC(=O)c2ccc(C)cc2)c2ccccc21	14.4	-7.8	-0.7	i	55.8*	-12.1
CCOC(=O)c1c(-c2ccccc2)oc2ccc(O)c(CN(C)C)c12	13.3	5.1	8.7	i	12.0	.
CCOC(=O)Cn1c(=O)oc2cc(S(=O)(=O)N(C)c3cccc(C)c3)ccc21	-0.8	-2.5	2.2	i	61.8*	1.8
Cc1ccccc1-c1cc(=O)c2ccccc2o1	8.5	.	.	.	-0.5	.
Cc1ccc(C(C)C)c(OCCNCCc2ccccc2)c1	-1.9	-11.4	-10.1	.	64.3*	-9.0
O=C(Nc1ccc(C(=O)O)cc1)/C(=C\C=C\c1ccccc1)NC(=O)c1cccc(Br)c1	0.9	4.8	-5.4	i	-3.0	.
COc1cccc(CN2CC(C(=O)N(C)Cc3nc(C)cs3)CCC2=O)c1 (stereo not given)	-5.0	-3.1	-1.4	i	-2.6	.
CC1(C(=O)NS(=O)(=O)c2ccc(Cl)cc2)CCN1C(=O)Cc1ccsc1 (stereo not given)	2.9	.	.	.	78.3*	-13.8
COc1ccc(NC(=O)C2Cc3c(-c4ccccc4Oc4ccccc4)ccnc3O2)cc1OC (stereo not given)	-3.3	.	.	.	5.0	.
COc1cc(/C=N/NC(=O)CCC(=O)NC2CCCCC2)ccc1C	1.9	15.3	3.0	i	1.1	.
Cc1cc2nc(-c3ccco3)c(Cc3ccccc3C(F)(F)F)n2c(C)c1Br	39.8*	.	.	.	84.8*	-11.5
COc1ccc(OC)c(-c2csc(NC(=O)Cc3ccccc3OC)n2)c1	-6.0	2.3	-8.1	i	68.0*	-4.9
N=c1c2c(ncn1CCN1CCOCC1)Oc1ccc3ccccc3c1C2c1ccccc1 (stereo not given)	14.2	-2.3	-15.3	i	9.4	.
NNc1nc(-c2ccccc2)c2cc(Cl)ccc2n1	-0.5	15.4	18.6	i	11.6	.
Fc1cccc(NCCc2c[nH]c3ccccc23)n1	2.2	-0.6	1.6	i	-12.3	.
NC(=O)CSc1nc2ccccc2c(=O)n1-c1ccccc1	3.7	6.7	-1.4	i	1.9	.
O=C(OCC(=O)N(CCc1ccccc1)Cc1ccccc1)c1cccc(S(=O)(=O)N2CCOCC2)c1	14.9	.	.	.	-15.7	.
C[C@]12CC[C@@H]3c4ccc(O)cc4CC[C@H]3[C@@H]1CC[C@@H]2O	5.8	-0.8	2.8	i	-5.5	.
CCc1nc2ccc(C(=O)Nc3cc(-c4ccccc4)ccc3OC)cn2c1N(C)CCC(C)C	1.8	.	.	.	0.0	.
O=C(/C=C\c1ccccc1[N+](=O)[O-])Nc1ccccc1	0.5	-2.4	4.5	i	-1.7	.
CC(NC(=O)C1CCN(Cc2ccccc2)CC1)c1cccc2ccccc12 (stereo not given)	2.4	.	.	.	1.2	.
Brc1ccccc1OCCNCc1ccccc1	6.3	2.7	2.8	i	-0.6	.
CC(NCCCOc1cccc2ccccc12)c1ccccc1 (stereo not given)	4.9	7.9	-0.4	i	61.0*	-5.3
SMILES	ABHD5-PLIN5 inh	Platelet DG rel	PfM18AAP inh	Rce1 inhib	Granule exo inh	Granule exo CP1
CCc1nc2ccc(C(=O)Nc3cc(-c4ccccc4)ccc3OC)cn2c1N(CCN(C)C)CC1CC1	7.6	.	.	.	59.5*	48.9
Cc1cc(Nc2cccc(Cl)c2)nc(NCc2ccccc2)n1	22.3*	9.3	5.9	i	70.2*	-8.6
C=CCn1c(N/N=C/c2ccc(O)cc2)nc2ccccc2c1=O	-9.8	11.0	7.1	i	-2.1	.
Cc1cncn1CCc1nc2c3ccccc3nc(SCC(=O)Nc3cccc(Cl)c3)n2n1	14.3	15.0	-2.4	i	68.5*	81.0*
Cc1ccc2nc(-c3ccc(N4C(=O)CC(N5CCN(CCO)CC5)C4=O)cc3)sc2c1 (stereo not given)	20.2	-5.1	-2.1	i	66.3*	62.1*
CC1(C(=O)NS(=O)(=O)c2ccc(Br)cc2)CCN1C(=O)Cc1ccsc1 (stereo not given)	-3.4	.	.	.	2.6	.
CC(C)C(c1nnnn1Cc1ccccc1)N(CCCO)Cc1cc2cc3c(cc2[nH]c1=O)OCO3 (stereo not given)	4.0	7.1	5.8	i	-0.7	.
